Source: PubChem BioAssay (National Center for Advancing Translational Sciences (NCATS))
NPR1 antag: antagonists of human natriuretic peptide receptor Npr1; P16066; HEK293 hNpr1 GloSensor cGMP, ANP-stimulated luminescence; Potency, µM (doses to about 46.3 µM), for inactives: at the top dose activity change, negative = inhibition, actives largely listed as inhibitors; 76,000 tested, 1.6% active; AID 1347048; calls by dose curve; note: nearly all actives have a fitted effect of over 60% in size
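Compound pre-incubated 30 min at room temperature on GloSensor-loaded HEK293 cells stably carrying hNpr1 and the pGS-40F cGMP biosensor. Stimulation uses hNppA at 0.1 nM final; luminescence is taken at baseline and 20 min post-agonist.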
3T3 cytotox: NIH 3T3 cell cytotoxicity; NIH 3T3 viability, CellTiter-Glo ATP luminescence, 48-72 h; 94,000 tested, 4.3% active; AID 1345082; Potency, µM (top dose mostly 96.7 µM), inactives show at the highest dose activity change, negative = cytotoxicity, most hits filed as inhibitors; note: nearly all actives have a fitted effect of over 55% in size
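First NIH 3T3 cells are plated at 400 cells/well; next compound is pinned in; then plates incubate 48 or 72 hr at 37 °C; finally CellTiter-Glo is added and luminescence read after 10 min.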
FLuc inh: blocks purified firefly luciferase enzyme activity; P08659; purified P. pyralis luciferase, luminescence, biochemical; Potency, µM (highest dose often 115 µM), most hits filed as inhibitors; 76,000 tested, 2.5% active; note: nearly all actives have a fitted effect of over 65% in size
Target sequence (P08659 whole entry, looked up): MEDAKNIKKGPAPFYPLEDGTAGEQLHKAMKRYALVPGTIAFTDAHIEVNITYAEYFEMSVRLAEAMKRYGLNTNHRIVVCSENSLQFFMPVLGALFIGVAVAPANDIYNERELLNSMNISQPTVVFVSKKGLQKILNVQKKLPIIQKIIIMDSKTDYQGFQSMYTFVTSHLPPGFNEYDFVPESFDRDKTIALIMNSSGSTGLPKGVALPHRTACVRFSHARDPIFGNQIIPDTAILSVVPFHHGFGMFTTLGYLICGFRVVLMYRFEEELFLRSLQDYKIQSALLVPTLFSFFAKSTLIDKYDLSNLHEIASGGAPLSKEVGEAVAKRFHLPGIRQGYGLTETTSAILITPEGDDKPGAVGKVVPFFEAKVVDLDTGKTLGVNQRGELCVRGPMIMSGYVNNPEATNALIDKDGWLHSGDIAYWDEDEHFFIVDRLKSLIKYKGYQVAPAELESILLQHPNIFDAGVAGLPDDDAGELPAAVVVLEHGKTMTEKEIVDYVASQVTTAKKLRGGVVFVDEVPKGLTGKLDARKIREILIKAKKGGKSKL
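Luminescence read by CCD imaging after purified firefly luciferase (10nM final) was added to substrate buffer holding 10uM D-luciferin and 10uM ATP, pH 7.5, pre-dosed with compound.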
HEK cytotox: kills HEK 293 cells | HEK 293 viability, ATP luminescence (CellTiter-Glo), 48-72 h | Potency, µM (highest dose often 115 µM), for inactives: at the highest dose activity change, negative = cytotoxicity, hits mostly inhibitors | 94,000 tested, 6.6% active; note: nearly all actives have a fitted effect of over 60% in size
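HEK 293 seeded at 250 cells/well receive compound via pintool. After 48 or 72 hr at 37 degree Celsius, 5% CO2 and 95% humidity, CellTiter-Glo is dispensed and luminescence read following 10 min at room temperature.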
GPT2 inhibitor: GPT2 alanine aminotransferase inhibition; Q8TD30; Recombinant GPT2, coupled pyruvate oxidase/HRP Amplex Red fluorescence; Potency, µM (titrated, usually from 57.7 µM), for the others: top-dose activity change, negative = inhibition, actives largely listed as inhibitors; 100,000 tested, 0.25% active; AID 1671188; note: nearly all actives have a fitted effect of over 60% in size
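Recombinant GPT2 (10ng/uL) with 250uM a-KG and 2mM L-alanine, 30 min at room temperature, in HEPES pH 7.5 buffer. Pyruvate detected by pyruvate oxidase/HRP/Amplex Red fluorescence after 30 min in the dark; AOA (50uM) as positive control.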
An asterisk follows results filed as active; i = inactive; ? = inconclusive; . = no result given; ! = not confirmed by another sample; [ ] = another dose, or the depositor's remark. Most compounds without a hit are left out; they make up all but 10% or so of the library. Unless noted, calls come from the whole dose curve; as a rule, active = well fitted curve in the direction sought with a large enough effect; inconclusive = small, poorly fitted or top-dose-only effect, or another doubt; inactive = no such curve, though single readings can be large; an effect the other way counts as inactive or inconclusive. % is set by controls: 0 for no effect and ±100 for the full control effect; potency is the fitted concentration of half-maximal effect.

SMILES	NPR1 antag	3T3 cytotox	FLuc inh	HEK cytotox	GPT2 inhibitor
CN(CC#N)C(=O)c1cc(-c2cccc(F)c2)nc2c1cnn2C	.	?	.	-21%	.
O=C1CC2(CCN([S+](=O)([O-])c3cccc(C(F)(F)F)c3)CC2)Oc2cc(Cl)ccc21	0%	?	i	32µM*	?
COc1ccc(-c2ccc(C(=O)N3CCC(NC(=O)C4CC4)C3)cc2)nn1 (stereo unspecified)	.	4%	.	-4%	.
O=C(Nc1cccc(F)c1)N1Cc2[nH]cnc2C[C@H]1c1nc(-c2ccc(Cl)cc2)no1	-15%	?	40µM*	79µM*	4%
COc1cccc(Nc2cnc3ccc(-c4ccc(OC)c(OC)c4)nn23)c1	-12%[70.6 µM]	22µM*	i	56µM*	-20%[88.5 µM]
CC(C)c1ccc(OCC(=O)c2ccc3c(c2)N(CCCC(=O)N2CCOCC2)C(=O)CO3)cc1	-18%	32µM*	?	32µM*	i
Cc1nn(-c2ccccc2[N+](=O)[O-])c(C)c1[C@@H]1C=C[C@@H](NCc2ccc(C(C)C)cc2)C1	?	?	i	20µM*	i
COc1ccc(C(=O)N2CCC(c3nn(-c4ccc(Cl)cc4)c(=O)[nH]3)CC2)cc1	-13%	?	i	?	-7%
CCCC(=O)Nc1cc(C2CC2)nn1-c1ccccc1	.	-15%[138 µM]	.	-23%[172 µM]	?
CSc1ccc(-c2cccc(C(=O)NCC(=O)N(C)C)c2)cc1	.	?	.	?	i
O=C(NCc1ccccc1F)c1ccc2c(c1)CN(Cc1cccc(F)c1)CCO2	-12%	?	i	?	i
COc1ccc2cc1Nc1ccc(cc1)C[C@H](NC(=O)Cc1cccc(Cl)c1)C(=O)N(C)[C@H](C(=O)NCCC(C)C)C2	-1%	25µM*	i	?	i
O=C(NCCc1ccccc1)c1c[nH]c2ncccc12	0%[70.6 µM]	i	20µM*	-3%[172 µM]	i
COc1cccc(C(=O)NC2CCN(Cc3cccc(-c4ccc(F)cc4F)c3)CC2)c1	.	35µM*!	.	32µM*!	.
Cc1cccc2nc(CNC(=O)c3cc(COc4ccc(F)cc4F)on3)cn12	4%	32µM*	i	?	i
Cc1cc(C)cc(-c2ccc(CN3CCCC3C(=O)NCCc3ccc(F)cc3)cc2)c1 (stereo unspecified)	.	?	.	45µM*	i
Cc1oc(-c2ccc(OC(C)C)cc2)nc1Cn1ccn2nc3c(c2c1=O)CCCC3	2%	?	i	8.9µM*	i
CNC(=O)c1cccc(-c2cnc3[nH]cc(CC(=O)Nc4ccccc4C)c3c2)c1	0%[70.6 µM]	?	?	?	1%[88.5 µM]
Cc1ccc(-c2noc([C@@H]3C[C@H](NS(=O)(=O)Cc4ccccc4)CN3C)n2)cc1	-22%[70.6 µM]	79µM*	i	100µM*	3%[88.5 µM]
CN(C)c1cccc(C(=O)Nc2ncc(-c3cnn(C)c3)c3c2OCC3)c1	6%[70.6 µM]	?	?	-27%[172 µM]	1%[88.5 µM]
Cn1ncc2c(N[C@@H](Cc3ccccc3)C(N)=O)nc(-c3ccncc3)nc21	0%	?	i	32µM*	?
COC1CCN(C(=O)c2ccnc(-c3nnc4ccc(Nc5ccccc5)nn34)c2)CC1	-1%[70.6 µM]	?	i	89µM*	-10%[88.5 µM]
Cc1nn(-c2ccccn2)c(C)c1[C@@H]1C=C[C@@H](NC(=O)CSCC(=O)O)C1	2%[70.6 µM]	?	i	0%[172 µM]	-15%[88.5 µM]
COc1cc(-c2cnc3n[nH]c(-c4ccccc4)c3n2)ccn1	-2%[70.6 µM]	?	i	?	-14%[88.5 µM]
Cc1nn(-c2ccccc2)c(C)c1[C@@H]1C=C[C@@H](NC(=O)c2ccco2)C1	35µM*	?	i	?	5%[88.5 µM]
SMILES	NPR1 antag	3T3 cytotox	FLuc inh	HEK cytotox	GPT2 inhibitor
CN(Cc1ccc(F)cc1)C(=O)Nc1ccccc1	0%[70.6 µM]	?	i	-25%[172 µM]	-3%[88.5 µM]
COc1ccccc1N1CCN(C[C@@H]2C=C(C)[C@H](Cc3nnc(-c4cncn4C)o3)C[C@H]2C(C)C)CC1	-14%	35µM*	i	13µM*	i
CC(=O)N1CCC(C2CCN(C(=O)c3cc(C)n(C)n3)C2)CC1 (stereo unspecified)	.	2%	.	-3%	-2%
Cc1noc(C)c1-c1cc2cc(CN(C)C)oc2c(NCc2cccc(F)c2)n1	-2%[70.6 µM]	?	i	?	i
CCC(=O)N1c2ccccc2CC1c1nc(C(C)C)no1 (stereo unspecified)	-2%	-3%	?	-1%	1%
O=C(NCCc1ccc(Cl)cc1)C1CCCN(Cc2cccc(-c3ccsc3)c2)C1 (stereo unspecified)	.	14µM*	.	22µM*	.
COc1cccc(NC(=O)[C@@H]2C[C@H](c3ccc(F)cc3)N(Cc3csc(C)n3)C2)c1	-9%[70.6 µM]	?	i	63µM*	4%[88.5 µM]
CC(CO)C1CCC2(C)CC3C(CO)CC(O)C3C(C)(O)C/C=C/12 (stereo unspecified)	.	.	.	.	2%[27.3 µM]
O=C(NC[C@H]1O[C@H](Cc2cc(-c3ccc(F)cc3)on2)CC[C@@H]1O)NC1CCCCC1	10µM*	89µM*	71µM*	?	0%[88.5 µM]
FC(F)(F)c1ccc(-c2noc([C@@H]3Cc4nc[nH]c4CN3Cc3cc4ccccc4o3)n2)cc1	?	?	?	?	i
CC1(c2ccccc2)N(Cc2ccccc2)C(=O)OC12CCN(C(=O)c1cccc(Cl)c1)CC2 (stereo unspecified)	0%	?	i	-29%	-13%
Cc1ccc(Nc2ccnc(N3CCN(C(=O)Cc4ccc(F)cc4)CC3)n2)cc1	.	32µM*	.	?	i
c1ccc(CCN2CCNc3cc(-c4cn[nH]c4)ncc3C2)cc1	-27%[70.6 µM]	89µM*	i	?	1%[88.5 µM]
COc1ccc(CNC(=O)c2cc3c(n2C)CCN(Cc2ccc(F)cc2)C3)cc1	-26%	?	i	?	4%
CC(C)Cc1cc(C[C@@H]2C[C@H](NC(=O)c3ccco3)C2(C)C)no1	-17%[70.6 µM]	?	i	71µM*	-22%[88.5 µM]
O=C(NC1CCN(c2ccnc3ccnn23)C1)c1ccc2c(c1)OCO2 (stereo unspecified)	.	?	.	?	3%
CCCN(C)c1nccnc1OC1CCN(C(=O)CC(C)C)C1 (stereo unspecified)	-11%	-27%	18µM*	?	i
COc1ccc(CN2CCOc3nc(-c4cccc(N(C)C)c4)ncc3C2=O)cc1	-2%[70.6 µM]	?	i	?	-7%[88.5 µM]
